The text below walks through data of PubChem BioAssay.

Usually inhibition stands for the drop in the measured response relative to a control, in per cent.

Values without a mark were called inactive. For some of these results: Results with a measured potency or affinity are listed apart. The source made the active and inactive calls. Unless noted, no rule for the calls is given here.

A short description of experiment [1]: antimalarial activity against Dd2 strain (AID 2302;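 active = growth inhibition above 50% at the single 2 µM test dose, taken to imply half-maximal potency below 2 µM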;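 also: 0% = DMSO untreated growth and 100% = chloroquine plus artemisinin killed control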). Conditions: P. falciparum Dd2 in RBCs, LDH growth readout, 72 h; at 2 µM; stronger effect = higher value.
A short description of experiment [2]: HepG2 cytotoxicity, primary screen, cytotoxicity control for P. falciparum antimalarial project, cell-based, ATP luminescence (AID 2303;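 active = inhibition above 50%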;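 also: 0% = DMSO wells and 100% = digitonin-killed cells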). Conditions: HepG2 viability, 24-48 h, at 10 µM, stronger effect = higher value.
Experiment [3] addresses L-lactate dehydrogenase (Plasmodium falciparum (isolate CDC / Honduras)) (UniProt Q27743). Description: PfLDH activity inhibition – cell lysate, 3D7 strain, counter-screen for P. falciparum growth inhibition project (AID 2304).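 Also: 0% = vehicle and 100% = reference inhibitor.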 The conditions noted are these: P. falciparum 3D7 crude extract, LDH APAD/NBT absorbance; at 2 µM; stronger effect = higher value. (In general: A counterscreen serves to expose hits that act by an unwanted route or on another target.)

Experiment [4] can be described thus: inhibition of 3D7 malaria parasite growth – strain 3D7 (AID 2306).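 Also: 0% = DMSO wells and 100% = chloroquine plus artemisinin control wells.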 The conditions noted are these: P. falciparum 3D7 erythrocytic growth, LDH absorbance, 72 h; at 2 µM; stronger effect = higher value.
Experiment [5] concerns the target Calcium-dependent protein kinase 1 (Plasmodium falciparum (isolate 3D7)) (UniProt P62344). Put plainly: PfCDPK1 kinase inhibitors, biochemical, TCAMS library (AID 1159585; cut-off not given, nearly all actives have IC50 up to about 0.98 µM;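 also: inhibitors leave more ATP so luminescence rises with inhibition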). Conditions: recombinant PfCDPK1, Kinase-Glo ATP depletion luminescence. A general note: Kinase-Glo measures the ATP left after a reaction by luminescence.
For experiment [6], the target named is Plasmodium falciparum protein kinase 6 (PK6, PF3D7_1337100) (UniProt Q8IDW1). Put plainly: PfPK6 kinase inhibitors, biochemical, TCAMS library (AID 1159586). The conditions noted are these: recombinant PfPK6, Kinase-Glo ATP depletion luminescence.
For experiment [7], the target named is Protein kinase 7 (PK7), Plasmodium falciparum 3D7 (PF3D7_0213400) (UniProt Q7YTF7). Description: inhibition of Plasmodium PK7 catalytic activity – biochemical, TCAMS antimalarial set, Kinase-Glo luminescence (AID 1159587). Conditions: recombinant PfPK7, Kinase-Glo ATP depletion luminescence.
In experiment [8] the target is Calcium-dependent protein kinase 4 (Plasmodium falciparum (isolate 3D7)) (UniProt Q8IBS5). Description: PfCDPK4 kinase inhibitors, biochemical, TCAMS library (AID 1159588; cut-off not given, nearly all actives have IC50 up to about 0.91 µM). Conditions: recombinant PfCDPK4, Kinase-Glo ATP depletion luminescence.
Chain of Calcium-dependent protein kinase 4 (Plasmodium falciparum (isolate 3D7)) (Q8IBS5 whole entry, looked up): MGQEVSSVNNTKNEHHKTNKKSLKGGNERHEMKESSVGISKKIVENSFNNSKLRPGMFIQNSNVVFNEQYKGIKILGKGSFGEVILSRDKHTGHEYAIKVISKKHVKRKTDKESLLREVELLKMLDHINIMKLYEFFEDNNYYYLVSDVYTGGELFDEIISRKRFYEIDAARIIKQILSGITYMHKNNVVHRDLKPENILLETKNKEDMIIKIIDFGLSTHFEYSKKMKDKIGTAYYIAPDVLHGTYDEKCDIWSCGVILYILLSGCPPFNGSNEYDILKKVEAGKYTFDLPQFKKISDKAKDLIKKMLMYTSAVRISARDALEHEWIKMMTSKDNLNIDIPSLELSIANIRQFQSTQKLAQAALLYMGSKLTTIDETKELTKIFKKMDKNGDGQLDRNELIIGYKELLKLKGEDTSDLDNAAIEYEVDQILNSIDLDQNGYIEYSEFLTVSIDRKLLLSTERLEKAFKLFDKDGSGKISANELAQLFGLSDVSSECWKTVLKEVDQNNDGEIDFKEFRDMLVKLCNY

Chain of L-lactate dehydrogenase (Plasmodium falciparum (isolate CDC / Honduras)) (Q27743 whole entry, looked up): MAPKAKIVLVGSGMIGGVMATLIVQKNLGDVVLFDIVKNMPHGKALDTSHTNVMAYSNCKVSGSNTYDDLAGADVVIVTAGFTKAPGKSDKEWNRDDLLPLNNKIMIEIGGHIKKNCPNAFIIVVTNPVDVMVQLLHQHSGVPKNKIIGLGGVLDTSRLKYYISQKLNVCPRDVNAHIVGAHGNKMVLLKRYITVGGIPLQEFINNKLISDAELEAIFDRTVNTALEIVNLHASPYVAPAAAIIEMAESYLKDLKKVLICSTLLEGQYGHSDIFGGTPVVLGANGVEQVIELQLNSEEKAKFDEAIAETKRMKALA
Chain of Calcium-dependent protein kinase 1 (Plasmodium falciparum (isolate 3D7)) (P62344 whole entry, looked up): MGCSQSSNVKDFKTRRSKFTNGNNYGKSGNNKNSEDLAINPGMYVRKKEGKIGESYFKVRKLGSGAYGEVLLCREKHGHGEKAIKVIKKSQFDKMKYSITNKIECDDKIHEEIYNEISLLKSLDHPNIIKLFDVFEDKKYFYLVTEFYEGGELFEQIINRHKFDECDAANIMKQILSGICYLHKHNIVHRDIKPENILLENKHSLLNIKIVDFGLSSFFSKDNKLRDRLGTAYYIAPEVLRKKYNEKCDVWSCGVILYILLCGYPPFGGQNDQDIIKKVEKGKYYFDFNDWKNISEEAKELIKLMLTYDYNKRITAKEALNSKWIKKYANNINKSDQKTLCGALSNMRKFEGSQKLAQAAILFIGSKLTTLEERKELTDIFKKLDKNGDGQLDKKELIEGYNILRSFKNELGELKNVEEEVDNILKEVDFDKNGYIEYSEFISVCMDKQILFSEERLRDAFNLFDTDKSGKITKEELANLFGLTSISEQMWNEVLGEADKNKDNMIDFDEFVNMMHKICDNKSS
Chain of Protein kinase 7 (PK7), Plasmodium falciparum 3D7 (PF3D7_0213400) (Q7YTF7 1-343): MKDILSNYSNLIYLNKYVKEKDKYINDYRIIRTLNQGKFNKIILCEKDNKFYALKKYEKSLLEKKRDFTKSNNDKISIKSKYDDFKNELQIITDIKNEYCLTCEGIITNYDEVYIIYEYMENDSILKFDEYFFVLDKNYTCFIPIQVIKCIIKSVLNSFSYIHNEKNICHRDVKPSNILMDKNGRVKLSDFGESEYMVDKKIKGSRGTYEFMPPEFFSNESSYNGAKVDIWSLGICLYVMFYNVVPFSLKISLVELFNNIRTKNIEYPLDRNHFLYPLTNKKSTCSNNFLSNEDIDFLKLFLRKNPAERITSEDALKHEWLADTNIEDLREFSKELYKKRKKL
Chain of Plasmodium falciparum protein kinase 6 (PK6, PF3D7_1337100) (Q8IDW1 1-305): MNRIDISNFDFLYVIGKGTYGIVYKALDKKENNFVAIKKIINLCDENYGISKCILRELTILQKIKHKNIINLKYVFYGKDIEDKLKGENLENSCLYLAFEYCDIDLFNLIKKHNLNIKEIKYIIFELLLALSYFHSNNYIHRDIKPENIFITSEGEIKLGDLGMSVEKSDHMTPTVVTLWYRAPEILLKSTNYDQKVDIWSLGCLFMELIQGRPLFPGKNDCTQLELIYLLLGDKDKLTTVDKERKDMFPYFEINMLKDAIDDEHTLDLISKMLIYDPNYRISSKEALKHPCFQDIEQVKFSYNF

With `N#Cc1ccc(CNCCCCCCCNCc2ccc(-c3ccccc3)cc2)cc1`, the growth inhibition is 10% in experiment [1] and 87% (active) in experiment [4]. The results for the inhibition in experiment [2] and in experiment [3] were 19% and 3%, respectively. For the same compound, the outcome in experiment [5], in experiment [6], in experiment [7] and in experiment [8] was inactive.
As for `CN(C)c1nc2cc(-n3cnc4cc(-c5ccc(Cl)cc5)sc4c3=O)ccc2n1CCCN1CCCCC1`, the growth inhibition in experiment [1] was 23%; in experiment [4], 97% (active). The inhibition in experiment [2] is 55% (active); in experiment [3] it was 1%. Besides, the result in experiment [5], in experiment [6], in experiment [7] and in experiment [8] was inactive.
On to `CCN(CCCN1CCCCC1)c1cc(C)nc(Nc2ccc(Br)cc2F)n1`, for which the growth inhibition was 24% in experiment [1] and 95% (active) in experiment [4]. Moreover, the figures for the inhibition in experiment [2] and in experiment [3] were 32% and -6%, respectively. Moreover, the result in experiment [5], in experiment [6], in experiment [7] and in experiment [8] was inactive.
With `CCCC1(NC[C@@H](O)[C@H](Cc2ccccc2)NC(=O)c2cc(NCC)cc(N3CCCCS3(=O)=O)c2)CC1`, the growth inhibition in experiment [1] and in experiment [4] was 98% (active) throughout. The inhibition was 1% in experiment [2] and 0% in experiment [3]. Moreover, the result in experiment [5], in experiment [6], in experiment [7] and in experiment [8] was inactive.
For the compound `CCN(CC)S(=O)(=O)c1ccc(C(C)NC(=O)c2ccccc2COc2ccccc2)cc1` (stereo not given), the growth inhibition in experiment [1] was 89% (active); in experiment [4], 100% (active). Moreover, the inhibition is -3% in experiment [2] and 4% in experiment [3]. The result in experiment [5], in experiment [6], in experiment [7] and in experiment [8] was inactive.
Take `CCc1cccc(NC(=O)c2ccc(CN3CCCN(CC4CCCCC4)CC3)cc2)c1`: the values for the growth inhibition in experiment [1] and in experiment [4] were 36% and 84% (active), respectively. Further, the inhibition in experiment [2] was 44%; in experiment [3], 0%. In addition, the outcome in experiment [5], in experiment [6], in experiment [7] and in experiment [8] was inactive.
On to `CCOC(=O)c1c(C)n(-c2ccccc2)c2ccc(OC(=O)COc3ccc(Cl)cc3Cl)cc12`, for which the growth inhibition in experiment [1] was 87% (active); in experiment [4], 99% (active). Also, the inhibition in experiment [2] is 11%; in experiment [3], 3%. Moreover, the outcome in experiment [5], in experiment [6], in experiment [7] and in experiment [8] was inactive.
As to `COc1ccc2c(=O)ccn(CCN3CCC(NCc4ccc5c(n4)NC(=O)CS5)CC3)c2c1`, the growth inhibition in experiment [1] is 99% (active); in experiment [4], 98% (active). In addition, the inhibition in experiment [2] is 7%; in experiment [3] it was 1%. For the same compound, the outcome in experiment [5], in experiment [6], in experiment [7] and in experiment [8] was inactive.
Take `CS(=O)(=O)N(c1ccccc1)c1cc(C(=O)N[C@@H](Cc2ccccc2)[C@H](O)CNC2CC2)cc(N2CCCC2=O)c1`: the growth inhibition in experiment [1] was 98% (active); in experiment [4], 100% (active). Further, the inhibition in experiment [2] is 1%; in experiment [3] it was 4%. The outcome in experiment [5], in experiment [6], in experiment [7] and in experiment [8] was inactive.
`CCCc1cc(OCCCOc2ccccc2)ccc1OCCCON1C(N)=NC(N)=NC1(C)C`: the growth inhibition was 96% (active) in experiment [1] and 94% (active) in experiment [4]. Besides, the figures for the inhibition in experiment [2] and in experiment [3] were 68% (active) and 6%, respectively. Moreover, the result in experiment [5], in experiment [6], in experiment [7] and in experiment [8] was inactive.
As to `Cc1nc2c(s1)c(=O)cc(CCc1cccc(F)c1F)n2CC(=O)N(Cc1ccc(-c2ccc(C(F)(F)F)cc2)cc1)C1CCN(C(C)C)CC1`, the results for the growth inhibition in experiment [1] and in experiment [4] were 82% (active) and 100% (active), respectively. The inhibition in experiment [2] is 98% (active); in experiment [3], 0%. For the same compound, the outcome in experiment [5], in experiment [6], in experiment [7] and in experiment [8] was inactive.
On to `COc1ccc(NC(=O)[C@H](Cc2ccccc2)Nc2cc(C)nc(NCCOc3ccccc3)n2)cc1`, for which the growth inhibition in experiment [1] is 25%; in experiment [4], 98% (active). The values for the inhibition in experiment [2] and in experiment [3] were 11% and 3%, respectively. Also, the outcome in experiment [5], in experiment [6], in experiment [7] and in experiment [8] was inactive.
In the case of `COc1cc2ncnc(NCCc3ccccc3Cl)c2cc1OC`, the growth inhibition in experiment [1] is 11%; in experiment [4], 88% (active). The inhibition in experiment [2] is 0%; in experiment [3] it was 3%. Moreover, the result in experiment [5], in experiment [6], in experiment [7] and in experiment [8] was inactive.
With `COc1cc2nc(NCCc3cccc(Cl)c3)nc(NCc3ccccc3)c2cc1OC`, the growth inhibition in experiment [1] and in experiment [4] was 101% (active) in each case. Also, the inhibition was 97% (active) in experiment [2] and 0% in experiment [3]. The outcome in experiment [5], in experiment [6], in experiment [7] and in experiment [8] was inactive.
For `CN(c1ccccc1)S(=O)(=O)c1cccc(NC(=O)c2ccc(-n3ccnc3)c([N+](=O)[O-])c2)c1`, the figures for the growth inhibition in experiment [1] and in experiment [4] were -8% and 83% (active), respectively. For the same compound, the values for the inhibition in experiment [2] and in experiment [3] were 19% and 2%, respectively. The result in experiment [5], in experiment [6], in experiment [7] and in experiment [8] was inactive.
`COc1cc(C(=O)N2CCOC(CCN3CC[C@@H]4c5ccccc5C[C@@H]43)(c3ccc(Cl)c(Cl)c3)C2)cc(OC)c1OC` (stereo not given in full): the growth inhibition in experiment [1] is 82% (active); in experiment [4] it was 88% (active). The inhibition in experiment [2] is 32%; in experiment [3], 1%. The outcome in experiment [5], in experiment [6], in experiment [7] and in experiment [8] was inactive.
Consider `COc1cccc(C(=O)N2CCOC(CCN3CCC(c4ccccc4)CC3)(c3ccc(Cl)c(Cl)c3)C2)c1` (stereo not given), for which the values for the growth inhibition in experiment [1] and in experiment [4] were 63% (active) and 87% (active), respectively. Moreover, the inhibition is 38% in experiment [2] and -2% in experiment [3]. The outcome in experiment [5], in experiment [6], in experiment [7] and in experiment [8] was inactive.
As to `Cc1ccc(Nc2nccc(NCC(O)c3cccc(C(F)(F)F)c3)n2)cc1` (stereo not given), the figures for the growth inhibition in experiment [1] and in experiment [4] were 74% (active) and 99% (active), respectively. In addition, the results for the inhibition in experiment [2] and in experiment [3] were 19% and -6%, respectively. Moreover, the result in experiment [5], in experiment [6], in experiment [7] and in experiment [8] was inactive.
As for `O=C(Nc1ccncc1)Nc1ccc2c(c1)CCN(C1CCC1)CC2`, the growth inhibition in experiment [1] was 4%; in experiment [4] it was 87% (active). Moreover, the figures for the inhibition in experiment [2] and in experiment [3] were -1% and 4%, respectively. Moreover, the outcome in experiment [5], in experiment [6], in experiment [7] and in experiment [8] was inactive.
Turning to `CC(C)(C)c1ccc(CN2CCC(CNC(=O)c3cc(-c4ccccc4F)cs3)C2)cc1` (stereo not given), the figures for the growth inhibition in experiment [1] and in experiment [4] were 98% (active) and 100% (active), respectively. Besides, the figures for the inhibition in experiment [2] and in experiment [3] were 46% and 4%, respectively. In addition, the result in experiment [5], in experiment [6], in experiment [7] and in experiment [8] was inactive.
